# Where “and” joins values, the source holds several entries; their conditions need not be identical. Equal values may be shown once. The campaign covered roughly 5,500 compounds. About 2,000 (36%) were called active. Roughly 18% stayed inconclusive and do not appear here. This is one part of the list. Unmarked numbers belong to inactive results. Rule as the data show it: active = normalized growth mostly below about 0.91 (no sharp cut-off); inconclusive = no clear call, values can overlap the other calls; inactive = mostly above about 0.92.
# Assay: chemical genetic growth profiling, strain panel (AID 1159580);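 also: tested at 20 µM; growth read once vehicle control cultures reached saturation at 30 °C; 1 = growth at the plate median or of vehicle wells; lower values mean less growth of the strain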
# Conditions: S. cerevisiae deletion strains, growth OD
smiles,measurement,setting,value
NCCCCCC(=O)O,normalized growth,"locus YAL013W, strain DEP1, stronger effect = lower value",0.951
same,normalized growth,"locus YAL021C, strain ccr4, stronger effect = lower value",0.99
same,normalized growth,"locus YAL026C, strain drs2, stronger effect = lower value",1
same,normalized growth,"locus YAL030W, strain snc1, stronger effect = lower value",0.989
same,normalized growth,"locus YAL040C, strain CLN3, stronger effect = lower value",0.979
same,normalized growth,"locus YBL061C, strain skt5, stronger effect = lower value",1
same,normalized growth,"locus YBR009C, strain hhf1, stronger effect = lower value",1
same,normalized growth,"locus YBR021W, strain FUR4, stronger effect = lower value",0.706 (active)
same,normalized growth,"locus YBR023C, strain chs3, stronger effect = lower value",1
same,normalized growth,"locus YBR171W, strain sec66, stronger effect = lower value",0.991
same,normalized growth,"locus YBR229C, strain ROT2, stronger effect = lower value",0.988
same,normalized growth,"locus YBR231C, strain swc5, stronger effect = lower value",1.01
same,normalized growth,"locus YBR279W, strain paf1, stronger effect = lower value",0.996
same,normalized growth,"locus YCL011C, strain gbp2, stronger effect = lower value",0.994
same,normalized growth,"locus YCL016C, strain dcc1, stronger effect = lower value",1.01
same,normalized growth,"locus YCL029C, strain bik1, stronger effect = lower value",0.999
same,normalized growth,"locus YCL061C, strain MRC1 (second series), stronger effect = lower value",0.983
same,normalized growth,"locus YCL069W, strain vba3, stronger effect = lower value",0.995
same,normalized growth,"locus YCR088W, strain abp1, stronger effect = lower value",0.995
same,normalized growth,"locus YDL005C, strain med2, stronger effect = lower value",1.01
same,normalized growth,"locus YDL035C, strain GPR1, stronger effect = lower value",0.963
same,normalized growth,"locus YDL040C, strain nat1, stronger effect = lower value",0.997
same,normalized growth,"locus YDL074C, strain BRE1, stronger effect = lower value",0.964
same,normalized growth,"locus YDL101C, strain DUN1, stronger effect = lower value",1.01
same,normalized growth,"locus YDL134C, strain PPH21, stronger effect = lower value",0.979
same,normalized growth,"locus YDL185W, strain tfp1, stronger effect = lower value",1.01
same,normalized growth,"locus YDL192W, strain arf1, stronger effect = lower value",1.01
same,normalized growth,"locus YDR001C, strain nth1, stronger effect = lower value",1.03
same,normalized growth,"locus YDR069C, strain doa4, stronger effect = lower value",1.01
same,normalized growth,"locus YDR101C, strain arx1, stronger effect = lower value",0.981
same,normalized growth,"locus YDR137W, strain rgp1, stronger effect = lower value",0.972
same,normalized growth,"locus YDR150W, strain NUM1, stronger effect = lower value",0.974
same,normalized growth,"locus YDR159W, strain sac3, stronger effect = lower value",1
same,normalized growth,"locus YDR162C, strain NBP2, stronger effect = lower value",0.985
same,normalized growth,"locus YDR195W, strain ref2",0.976
same,normalized growth,"locus YDR297W, strain sur2, stronger effect = lower value",0.998
same,normalized growth,"locus YDR318W, strain mcm21, stronger effect = lower value",1.01
same,normalized growth,"locus YDR334W, strain swr1, stronger effect = lower value",1.02
same,normalized growth,"locus YDR335W, strain msn5, stronger effect = lower value",1.01
same,normalized growth,"locus YDR363W, strain ESC2, stronger effect = lower value",1.01
same,normalized growth,"locus YDR388W, stronger effect = lower value",0.998
same,normalized growth,"locus YDR392W, strain spt3, stronger effect = lower value",0.965
same,normalized growth,"locus YDR502C, strain sam2, stronger effect = lower value",1
same,normalized growth,"locus YEL003W, strain gim4, stronger effect = lower value",1
same,normalized growth,"locus YEL037C, strain rad23, stronger effect = lower value",0.999
same,normalized growth,"locus YEL061C, strain CIN8 (second series), stronger effect = lower value",1
same,normalized growth,"locus YEL061C, strain CIN8, stronger effect = lower value",0.995
same,normalized growth,"locus YER002W, strain NOP16, stronger effect = lower value",0.992
same,normalized growth,"locus YER015W, strain faa2, stronger effect = lower value",1
same,normalized growth,"locus YER016W, strain bim1, stronger effect = lower value",0.966
same,normalized growth,"locus YER110C, stronger effect = lower value",1.01
same,normalized growth,"locus YER111C, strain swi4, stronger effect = lower value",1.01
same,normalized growth,"locus YER155C, strain BEM2 (second series), stronger effect = lower value",0.976
same,normalized growth,"locus YER155C, strain BEM2, stronger effect = lower value",0.992
same,normalized growth,"locus YER167W, strain BCK2, stronger effect = lower value",0.99
same,normalized growth,"locus YFR010W, strain ubp6, stronger effect = lower value",1.03
same,normalized growth,"locus YGL078C, strain dbp3, stronger effect = lower value",1
same,normalized growth,"locus YGL086W, strain mad1, stronger effect = lower value",1
same,normalized growth,"locus YGL167C, strain pmr1, stronger effect = lower value",1
same,normalized growth,"locus YGL173C, strain kem1, stronger effect = lower value",1
same,normalized growth,"locus YGL227W, strain vid30, stronger effect = lower value",0.998
same,normalized growth,"locus YGL240W, strain doc1, stronger effect = lower value",1.03
same,normalized growth,"locus YGL248W, strain PDE1, stronger effect = lower value",0.987
same,normalized growth,"locus YGL253W, strain hxk2, stronger effect = lower value",1
same,normalized growth,"locus YGR078C, strain PAC10, stronger effect = lower value",0.997
same,normalized growth,"locus YGR135W, strain pre9, stronger effect = lower value",1
same,normalized growth,"locus YGR252W, strain gcn5, stronger effect = lower value",0.907
same,normalized growth,"locus YHR013C, strain ard1, stronger effect = lower value",1
same,normalized growth,"locus YHR027C, strain rpn1, stronger effect = lower value",0.999
same,normalized growth,"locus YHR030C, strain SLT2, stronger effect = lower value",0.999 and 1
same,normalized growth,"locus YHR079C, strain IRE1 (second series), stronger effect = lower value",1.01
same,normalized growth,"locus YHR079C, strain IRE1, stronger effect = lower value",1.04
same,normalized growth,"locus YHR094C, strain hxt1, stronger effect = lower value",1
same,normalized growth,"locus YHR129C, strain ARP1, stronger effect = lower value",0.998
same,normalized growth,"locus YHR142W, strain chs7, stronger effect = lower value",1
same,normalized growth,"locus YHR200W, strain rpn10, stronger effect = lower value",1.01
same,normalized growth,"locus YIL066C, strain RNR3, stronger effect = lower value",0.962
same,normalized growth,"locus YIL073C, strain SPO22, stronger effect = lower value",1.03
same,normalized growth,"locus YIL125W, strain kgd1, stronger effect = lower value",1.01
same,normalized growth,"locus YIR030C, strain dcg1, stronger effect = lower value",1.01
same,normalized growth,"locus YJL092W, strain hpr5, stronger effect = lower value",1.03
same,normalized growth,"locus YJL095W, strain BCK1 (second series), stronger effect = lower value",0.985
same,normalized growth,"locus YJL095W, strain BCK1, stronger effect = lower value",0.995 and 1.03
same,normalized growth,"locus YJL115W, strain asf1, stronger effect = lower value",1.01
same,normalized growth,"locus YJL129C, strain trk1, stronger effect = lower value",1.01
same,normalized growth,"locus YJL134W, strain LCB3, stronger effect = lower value",0.992
same,normalized growth,"locus YJL154C, strain vps35, stronger effect = lower value",0.998
same,normalized growth,"locus YJL164C, strain tpk1, stronger effect = lower value",0.996
same,normalized growth,"locus YJL166W, strain qcr8, stronger effect = lower value",1.02
same,normalized growth,"locus YJL168C, strain set2, stronger effect = lower value",1.01
same,normalized growth,"locus YJL187C, strain SWE1 (second series), stronger effect = lower value",0.992
same,normalized growth,"locus YJR043C, strain POL32, stronger effect = lower value",0.952
same,normalized growth,"locus YJR066W, strain TOR1, stronger effect = lower value",0.993
same,normalized growth,"locus YKL009W, strain mrt4, stronger effect = lower value",1.04
same,normalized growth,"locus YKL068W, stronger effect = lower value",0.994
same,normalized growth,"locus YKL085W, strain MDH1 (second series), stronger effect = lower value",1.01
same,normalized growth,"locus YKL085W, strain MDH1, stronger effect = lower value",1.01
same,normalized growth,"locus YKL160W, strain elf1, stronger effect = lower value",0.996
same,normalized growth,"locus YKR001C, strain vps1, stronger effect = lower value",1.04
same,normalized growth,"locus YKR026C, strain gcn3, stronger effect = lower value",1
same,normalized growth,"locus YKR091W, strain srl3, stronger effect = lower value",0.993
same,normalized growth,"locus YLL001W, strain dnm1, stronger effect = lower value",1
same,normalized growth,"locus YLL026W, stronger effect = lower value",1
same,normalized growth,"locus YLL041C, strain sdh2, stronger effect = lower value",0.999
same,normalized growth,"locus YLR027C, strain aat2, stronger effect = lower value",1
same,normalized growth,"locus YLR039C, strain RIC1, stronger effect = lower value",1.01
same,normalized growth,"locus YLR058C, strain SHM2, stronger effect = lower value",0.992
same,normalized growth,"locus YLR102C, strain apc9, stronger effect = lower value",1
same,normalized growth,"locus YLR113W, strain HOG1, stronger effect = lower value",1.02
same,normalized growth,"locus YLR221C, strain rsa3, stronger effect = lower value",0.987
same,normalized growth,"locus YLR258W, strain gsy2, stronger effect = lower value",0.995
same,normalized growth,"locus YLR262C, strain YPT6 (second series), stronger effect = lower value",0.996
same,normalized growth,"locus YLR262C, strain YPT6, stronger effect = lower value",1.05
same,normalized growth,"locus YLR268W, strain sec22, stronger effect = lower value",0.991
same,normalized growth,"locus YLR320W, strain mms22, stronger effect = lower value",0.992
same,normalized growth,"locus YLR330W, strain CHS5, stronger effect = lower value",0.997
same,normalized growth,"locus YLR342W, strain FKS1 (second series), stronger effect = lower value",0.942
same,normalized growth,"locus YLR342W, strain FKS1, stronger effect = lower value",1.01
same,normalized growth,"locus YLR357W, strain rsc2, stronger effect = lower value",1.02
same,normalized growth,"locus YLR370C, strain arc18, stronger effect = lower value",1.02
same,normalized growth,"locus YLR371W, strain rom2, stronger effect = lower value",1.01
same,normalized growth,"locus YLR384C, strain iki3, stronger effect = lower value",1.01
same,normalized growth,"locus YLR418C, strain cdc73, stronger effect = lower value",0.958
same,normalized growth,"locus YML016C, strain PPZ1, stronger effect = lower value",0.996
same,normalized growth,"locus YML032C, strain rad52, stronger effect = lower value",1.01
same,normalized growth,"locus YML120C, strain ndi1, stronger effect = lower value",1
same,normalized growth,"locus YML124C, strain tub3, stronger effect = lower value",1
same,normalized growth,"locus YMR058W, strain fet3, stronger effect = lower value",1.02
same,normalized growth,"locus YMR078C, strain ctf18, stronger effect = lower value",1.02
same,normalized growth,"locus YMR125W, strain sto1, stronger effect = lower value",0.988
same,normalized growth,"locus YMR129W, stronger effect = lower value",0.998
same,normalized growth,"locus YMR205C, strain PFK2, stronger effect = lower value",1
same,normalized growth,"locus YMR223W, strain ubp8, stronger effect = lower value",1.01
same,normalized growth,"locus YMR231W, strain pep5, stronger effect = lower value",1
same,normalized growth,"locus YMR263W, strain SAP30, stronger effect = lower value",0.99 and 0.985
same,normalized growth,"locus YMR307W, strain GAS1, stronger effect = lower value",0.893
same,normalized growth,"locus YNL067W, strain RPL9B, stronger effect = lower value",0.977
same,normalized growth,"locus YNL071W, strain lat1, stronger effect = lower value",0.991
same,normalized growth,"locus YNL128W, strain TEP1, stronger effect = lower value",1
same,normalized growth,"locus YNL153C, strain GIM3, stronger effect = lower value",0.995 and 0.976
same,normalized growth,"locus YNL175C, strain NOP13, stronger effect = lower value",0.985
same,normalized growth,"locus YNL183C, strain NPR1, stronger effect = lower value",0.978
same,normalized growth,"locus YNL197C, strain WHI3, stronger effect = lower value",1.01
same,normalized growth,"locus YNL209W, strain ssb2, stronger effect = lower value",0.998
same,normalized growth,"locus YNL224C, strain SQS1, stronger effect = lower value",1.02
same,normalized growth,"locus YNL233W, strain BNI4, stronger effect = lower value",0.994
same,normalized growth,"locus YNL248C, strain rpa49, stronger effect = lower value",0.926
same,normalized growth,"locus YNL250W, strain rad50, stronger effect = lower value",1.01
same,normalized growth,"locus YNL271C, strain bni1, stronger effect = lower value",1.02
same,normalized growth,"locus YNL298W, strain CLA4, stronger effect = lower value",1
same,normalized growth,"locus YNL307C, strain MCK1, stronger effect = lower value",0.998
same,normalized growth,"locus YNL322C, strain KRE1 (second series), stronger effect = lower value",1.02
same,normalized growth,"locus YNR049C, strain mso1, stronger effect = lower value",1.02
same,normalized growth,"locus YNR052C, strain pop2, stronger effect = lower value",1.01
same,normalized growth,"locus YOL012C, strain htz1",0.774
same,normalized growth,"locus YOL147C, strain pex11, stronger effect = lower value",1.01
same,normalized growth,"locus YOR001W, strain rrp6, stronger effect = lower value",1.01
same,normalized growth,"locus YOR061W, strain CKA2, stronger effect = lower value",0.994
same,normalized growth,"locus YOR069W, strain VPS5, stronger effect = lower value",0.994
same,normalized growth,"locus YOR070C, strain gyp1, stronger effect = lower value",0.986
same,normalized growth,"locus YOR080W, strain dia2, stronger effect = lower value",1
same,normalized growth,"locus YOR083W, strain WHI5 (second series), stronger effect = lower value",0.991
same,normalized growth,"locus YOR083W, strain WHI5, stronger effect = lower value",1
same,normalized growth,"locus YOR106W, strain vam3, stronger effect = lower value",1.02
same,normalized growth,"locus YOR136W, strain idh2, stronger effect = lower value",1.03
same,normalized growth,"locus YOR144C, strain elg1, stronger effect = lower value",1
same,normalized growth,"locus YOR184W, strain ser1, stronger effect = lower value",1
same,normalized growth,"locus YOR231W, strain MKK1, stronger effect = lower value",1.04
same,normalized growth,"locus YOR265W, strain rbl2, stronger effect = lower value",0.994
same,normalized growth,"locus YOR270C, strain vph1, stronger effect = lower value",1.01
same,normalized growth,"locus YOR290C, strain snf2, stronger effect = lower value",0.992
same,normalized growth,"locus YOR316C, strain cot1, stronger effect = lower value",1
same,normalized growth,"locus YPL051W, strain arl3, stronger effect = lower value",1
same,normalized growth,"locus YPL055C, strain LGE1, stronger effect = lower value",0.959 and 1.01
same,normalized growth,"locus YPL078C, strain atp4, stronger effect = lower value",1.01
same,normalized growth,"locus YPL106C, strain sse1, stronger effect = lower value",1
same,normalized growth,"locus YPL240C, strain hsp82, stronger effect = lower value",1.02
same,normalized growth,"locus YPL256C, strain CLN2, stronger effect = lower value",1.04
same,normalized growth,"locus YPR119W, strain clb2, stronger effect = lower value",1.01
same,normalized growth,"locus YPR141C, strain kar3, stronger effect = lower value",1.02
same,normalized growth,"locus YPR163C, strain tif3, stronger effect = lower value",1
same,normalized growth,"locus YPR167C, strain met16, stronger effect = lower value",1.01
same,normalized growth,"strain wtn01, stronger effect = lower value",0.997

# Reference: PubChem BioAssay AID1159580 (chemical genetic matrix, 2015)
